A selection: hits, their analogues and other compounds. The true share with any hit is near 2.2%.
KLK7 zymogen act: activators of human kallikrein-7 zymogen; P49862; purified proKLK7, EDANS-DABCYL substrate fluorescence; 100% is mature enzyme control, 0% vehicle; activation, % at 7 µM; actives 0.9% (n = 370,000);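 active = activation above the mean of all tested compounds plus 3 SD, computed per campaign excluding outliers beyond control limits, cut at about 13% in these data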
Target sequence (P49862 whole entry, looked up): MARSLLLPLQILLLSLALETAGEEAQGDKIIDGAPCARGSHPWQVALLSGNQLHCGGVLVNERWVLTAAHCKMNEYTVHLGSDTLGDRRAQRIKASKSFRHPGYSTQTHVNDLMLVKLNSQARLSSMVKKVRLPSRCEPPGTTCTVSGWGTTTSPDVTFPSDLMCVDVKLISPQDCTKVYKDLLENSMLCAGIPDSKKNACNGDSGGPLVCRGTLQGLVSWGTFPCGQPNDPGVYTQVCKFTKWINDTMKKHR
NPR1 activator: GC-A (human) enzyme activation. P16066. HEK293 GC-A cells, cGMP TR-FRET, EC30 ANP; 0% at EC30 ANP, 100% saturating ANP. activation, % at 10 µM. actives 0.14% (n = 370,000). AID 1671463; in the data active = activation above about 40%
ADAM17 inh: ADAM17 inhibition, QFRET primary screen. recombinant ADAM17, EDANS/DABCYL FRET peptide cleavage. inhibition, % at 6.95 µM. actives 0.83% (n = 370,000);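 active = inhibition above the mean of compounds lying between control limits plus 3 SD, set per campaign, cut at about 8.5% in these data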;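 also: 0% = DMSO-only wells as the low control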
GC-B act: GC-B (human) receptor activation; actives 0.11% (n = 370,000); HEK293-GC-B cells, CNP EC30, cGMP TR-FRET; 0% at EC30 CNP, 100% saturating CNP; activation, % at 10 µM; P20594; AID 1920062;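 active = activation at 10 µM reaching about 35% in either raw or pattern-adjusted values, limit read from the data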
ADAM10 inh: ADAM10 inhibition, QFRET primary screen; actives 0.62% (n = 370,000); inhibition, % at 7 µM; recombinant ADAM10, EDANS/DABCYL FRET peptide cleavage, 3 h; AID 720582;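 active = inhibition above a per-campaign cutoff equal to the mean of compounds falling between control-based bounds plus 3 SD, cut at about 20% in these data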;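 also: 0% = DMSO wells while the 100% control is not disclosed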
ADAM10 counter: counter-screen for ADAM17 exosite inhibitors: inhibitors of human ADAM10. shares compounds with ADAM17 inh. recombinant ADAM10, EDANS/DABCYL FRET peptide cleavage, 3 h. inhibition, % at 6.95 µM. actives 47% (n = 2,900). AID 743256;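 active = mean inhibition over the triplicate runs exceeds the activity threshold set in the earlier primary screen, cut at about 20% in these data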;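 also: 0% = DMSO wells and 100% = marimastat wells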
ADAM17 confirm: human ADAM17 inhibition, confirmation; actives 65% (n = 2,900); shares compounds with ADAM17 inh; inhibition, % at 6.95 µM; recombinant ADAM17, EDANS/DABCYL QFRET peptide cleavage;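 active = mean inhibition across replicates above the hit cutoff set in the primary screen, cut at about 8.5% in these data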;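 also: 0% = DMSO wells and 100% = marimastat wells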
The depositor's hits bear a star; / = not tested or not shown.

SMILES | KLK7 zymogen act | NPR1 activator | ADAM17 inh | GC-B act | ADAM10 inh | ADAM10 counter | ADAM17 confirm
CC(C)(C)c1ccc(OCCC(=O)OCC(=O)NC(=O)NC2CCCC2)cc1 | 0 | 3 | 17* | -2 | 19 | 28* | 13*
N#Cc1c(NC(=O)COC(=O)C2CC3C=CC2C3)oc(-c2ccccc2)c1-c1ccccc1 (stereo not given) | 1 | 2 | 8.9* | 8 | 16 | -14 | -2
COc1cc2c(cc1OC)CN(c1ccc(C(F)(F)F)cn1)CC2 | 9 | 3 | -25 | 6 | -78 | / | /
CC1CN(C(=O)COc2ncnc3ccccc23)CC(C)O1 (stereo not given) | 0 | 2 | 9.7* | 0 | -4 | -6 | 1
O=C(NC1=NCCS1)c1ccc(Cl)c(S(=O)(=O)N2CCc3ccccc32)c1 | 0 | 15 | 9.4* | 6 | 10 | 10 | 7
Cc1cc(Cl)ccc1OCc1n[nH]c(=S)n1C1CCCCC1 | 0 | 4 | 9.3* | -6 | 9 | 30* | 11*
COC(=O)[C@H]1C[C@@]2(N3CCCCC3)c3ccccc3N(C(=O)OC(C)(C)C)[C@H]2N1C(=O)OC(C)(C)C | 0 | -26 | 1 | -22 | 5 | / | /
Cc1ccc(C)c(OCCC(=O)Nc2cccc(S(=O)(=O)N3CCCCC3)c2)c1 | 1 | 2 | 9.3* | 1 | 18 | 40* | 21*
O=C(Nc1nn(Cc2ccc(Cl)cc2)cc1Br)c1ccc(COc2ccccc2Cl)o1 | -1 | -4 | 10* | -3 | 17 | 33* | 18*
O=C(NCc1cccc(C(F)(F)F)c1)c1cccc(S(=O)(=O)NCc2ccccc2)c1 | 0 | -1 | 12* | 1 | 18 | 24* | 11*
O=C(/C=C/c1ccco1)c1ccccc1O | 8 | 7 | -3 | -2 | -12 | / | /
CCc1c(-c2ccccc2F)ncn1Cc1cccc(-c2ccccc2)c1 | 1 | -3 | 8 | -1 | 9 | / | /
Cc1cccc(OCc2nnc(SCC(=O)Nc3cccc(C(=O)N4CCOCC4)c3)n2C)c1C | 1 | -1 | 10* | 8 | 8 | -9 | -3
O=C(O)c1ccc(-c2cccc(Cl)c2)o1 | 0 | -1 | -3 | -3 | -7 | / | /
COc1cccc(C(C)(O)c2nc(-c3csc4ccccc34)cs2)c1 (stereo not given) | 0 | 2 | 9.5* | -3 | 12 | 33* | 16*
COC(=O)c1cc(-c2cccc3c2sc2ccccc23)c(=O)n2c1CCC2 | -14 | 2 | -9 | 9 | -20 | / | /
CCC(C(=O)Nc1ccccc1N1CCCC1)c1cccc(Cl)c1 (stereo not given) | 0 | -9 | 2 | -14 | 5 | / | /
Cc1nnc(N(C)C(=O)c2cccnc2)s1 | -1 | 1 | -4 | 3 | 4 | / | /
CCc1ccc(CCNC(=O)OC2CC3CC2[C@H]2CCCCN2C3)cc1 (stereo not given in full) | 0 | -2 | 2 | 2 | -2 | / | /
CCn1nc([N+](=O)[O-])c(C(C#N)c2nc3ccccc3n2C)c(Cl)c1=O (stereo not given) | 0 | -1 | 1 | 0 | -10 | / | /
O=C(Nc1ccccc1)C1=C[C@H](C2CCCCC2)C[C@H](OCc2ccc(CO)cc2)O1 | 1 | 0 | 7 | -6 | 16 | / | /
CN(CCCOC(=O)c1cc2ccccc2o1)C1CN(Cc2cn(Cc3ccc([N+](=O)[O-])cc3)nn2)S(=O)(=O)C1 (stereo not given) | 1 | 0 | -1 | -3 | 6 | / | /
CC(=O)C[C@H](O)CC(=O)[C@@H]1OC(=O)CCCCC/C=C/Cc2ccccc21 | 0 | -4 | 8.8* | 4 | 13 | 1 | -1
OCC1(Cc2cccc(Cl)c2)CCCN(Cc2sc(N3CCCC3)nc2Cl)C1 (stereo not given) | 1 | -3 | 10* | 8 | 13 | 17 | 9.7*
O=S1(=O)CCN2C(c3ccc4c(c3)CCCC4)=CSC2=N1 | 0 | -3 | 8.7* | 0 | 8 | 24* | 12*
SMILES | KLK7 zymogen act | NPR1 activator | ADAM17 inh | GC-B act | ADAM10 inh | ADAM10 counter | ADAM17 confirm
O=C(N/N=C/c1ccc(N2CCCC2)c([N+](=O)[O-])c1)c1cccnc1 | 0 | -7 | 9.0* | -7 | 17 | 21* | 12*
Cc1ccc(Nc2nc3ccccc3s2)c(C)c1 | 0 | -1 | 9.0* | 0 | 14 | 26* | 17*
CC(C)C[C@@H]1COc2cc(Br)ccc2S(=O)(=O)N1Cc1cn(Cc2ccc(Br)cc2)nn1 | -1 | -2 | 0 | 3 | 2 | / | /
CC(=O)Nn1cc2c(c1-c1ccccc1)c(=O)n(C)c(=O)n2C | 0 | 6 | -6 | 0 | -10 | / | /
Cc1cc(C)n(CCc2nc(-c3ccc(C(C)(C)C)cc3)cs2)n1 | 0 | 2 | 12* | -7 | 19 | 14 | 11*
O=C(COC(=O)/C=C/c1ccc(OC(F)F)cc1)Nc1ccc(S(=O)(=O)N2CCCC2)cc1 | 1 | -7 | 9.8* | -4 | 18 | 18 | 13*
COC(=O)c1cccc(C(=O)N2CCCC(Nc3ccc(C)c(C)c3)C2)c1 (stereo not given) | 0 | 0 | 11* | -3 | 10 | 18 | 7
O=C(NCc1cccs1)C1CCC(CNS(=O)(=O)c2cccc3cccnc23)CC1 (stereo not given) | 0 | 3 | -4 | -5 | -10 | / | /
O=C(NC1=NCCS1)c1cccc(S(=O)(=O)N2CCc3ccccc32)c1 | 1 | -5 | 4 | 0 | 9 | / | /
COc1ccc(-c2cc(-c3cc(C)ccc3O)[nH]n2)cc1 | 0 | -3 | 5 | -2 | 17 | / | /
C(=N\Nc1nc(Nc2ccccc2)nc(N2CCOCC2)n1)/c1c[nH]c2ccccc12 | 0 | -2 | 9.2* | -1 | 17 | 17 | 11*
CC(C)c1ccc(CNC(=O)CCc2ccccc2)cc1 | 0 | 0 | -3 | 3 | 4 | / | /
CCOC(=O)CC[C@@H]1CC[C@]2(CCCN(C(=O)c3ccccc3)C2)O1 | 0 | 6 | -1 | 4 | 1 | / | /
COC(=O)CC1=C(C(=O)OC)C(c2cc(OC)c(OC)cc2OC)C(C#N)=C(N)O1 (stereo not given) | 3 | -3 | -7 | 0 | -17 | / | /
CCCC/C=C1/[C@@H](CC)N(Cc2ccc(OC)cc2OC)C2=N[C@@H](c3ccccc3)CC(=O)N21 | / | -22 | 4 | -19 | 9 | / | /
O=C(OCc1cn(Cc2ccc(C(F)(F)F)cc2)nn1)N1CCCC1 | 0 | 5 | -4 | 6 | 0 | / | /
Cc1ccc(Cn2nnc3c2-c2ccccc2S(=O)(=O)N(C)C3)cc1 | 1 | -3 | -2 | 8 | 3 | / | /
